# Assay results: the supplement of paper PMC4466140
# B1: unnamed (peptide)
# chain: TPTSGPPLLPPRNTM
# Molecular target: AgAbp1
# Assay: SPOT peptide array binding signal intensity (averaged, normalized) (arbitrary units (background-subtracted, floor 0; scale differs between SH3 domains)); higher = stronger binding of the SH3 domain to the peptide
# Method in brief: (§1)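 Cellulose membranes carried synthetic 15-mer peptides with cysteines swapped for serines. These were incubated overnight at 4°C with 10 μg/ml of GST-fused SH3 domains from four yeast species in TBS-based blocking buffer. Binding signal, detected with anti-GST antibody and quantified in Genespotter, is the normalized, background-subtracted spot intensity averaged over replicates, in arbitrary units specific to each domain.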
row,Binder,SPOT peptide array binding signal intensity
1,B1,≤ 0

# Molecular target: AgBbc1
# Assay: as above
# Method in brief: as §1
row,Binder,SPOT peptide array binding signal intensity
1,B1,128

# Molecular target: AgBem1-D1
# Assay: as above
# Method in brief: as §1
row,Binder,SPOT peptide array binding signal intensity
1,B1,≤ 0

# Molecular target: AgBzz1-D1
# Assay: as above
# Method in brief: as §1
row,Binder,SPOT peptide array binding signal intensity
1,B1,15

# Molecular target: AgBzz1-D2
# Assay: as above
# Method in brief: as §1
row,Binder,SPOT peptide array binding signal intensity
1,B1,≤ 0

# Molecular target: AgCyk3
# Assay: as above
# Method in brief: as §1
row,Binder,SPOT peptide array binding signal intensity
1,B1,6

# Molecular target: AgFus1
# Assay: as above
# Method in brief: as §1
row,Binder,SPOT peptide array binding signal intensity
1,B1,≤ 0

# Molecular target: AgHof1
# Assay: as above
# Method in brief: as §1
row,Binder,SPOT peptide array binding signal intensity
1,B1,21.2

# Molecular target: AgHse1
# Assay: as above
# Method in brief: as §1
row,Binder,SPOT peptide array binding signal intensity
1,B1,65.5

# Molecular target: AgLsb1
# Assay: as above
# Method in brief: as §1
row,Binder,SPOT peptide array binding signal intensity
1,B1,778

# Molecular target: AgLsb4
# Assay: as above
# Method in brief: as §1
row,Binder,SPOT peptide array binding signal intensity
1,B1,5100

# Molecular target: AgMyo5
# Assay: as above
# Method in brief: as §1
row,Binder,SPOT peptide array binding signal intensity
1,B1,124

# Molecular target: AgNbp2
# Assay: as above
# Method in brief: as §1
row,Binder,SPOT peptide array binding signal intensity
1,B1,≤ 0

# Molecular target: AgRvs167
# Assay: as above
# Method in brief: as §1
row,Binder,SPOT peptide array binding signal intensity
1,B1,801

# Molecular target: AgSho1
# Assay: as above
# Method in brief: as §1
row,Binder,SPOT peptide array binding signal intensity
1,B1,≤ 0

# Molecular target: AgSla1-D1-D2
# Assay: as above
# Method in brief: as §1
row,Binder,SPOT peptide array binding signal intensity
1,B1,≤ 0

# Molecular target: AgSla1-D3
# Assay: as above
# Method in brief: as §1
row,Binder,SPOT peptide array binding signal intensity
1,B1,0.5

# Molecular target: CaAbp1-D1
# Assay: as above
# Method in brief: as §1
row,Binder,SPOT peptide array binding signal intensity
1,B1,≤ 0

# Molecular target: CaAbp1-D2
# Assay: as above
# Method in brief: as §1
row,Binder,SPOT peptide array binding signal intensity
1,B1,≤ 0

# Molecular target: CaBbc1
# Assay: as above
# Method in brief: as §1
row,Binder,SPOT peptide array binding signal intensity
1,B1,153

# Molecular target: CaBem1-D1
# Assay: as above
# Method in brief: as §1
row,Binder,SPOT peptide array binding signal intensity
1,B1,0.5

# Molecular target: CaBzz1-D1
# Assay: as above
# Method in brief: as §1
row,Binder,SPOT peptide array binding signal intensity
1,B1,91

# Molecular target: CaBzz1-D2
# Assay: as above
# Method in brief: as §1
row,Binder,SPOT peptide array binding signal intensity
1,B1,33.5

# Molecular target: CaCyk3
# Assay: as above
# Method in brief: as §1
row,Binder,SPOT peptide array binding signal intensity
1,B1,1

# Molecular target: CaFus1
# Assay: as above
# Method in brief: as §1
row,Binder,SPOT peptide array binding signal intensity
1,B1,25

# Molecular target: CaHof1
# Assay: as above
# Method in brief: as §1
row,Binder,SPOT peptide array binding signal intensity
1,B1,4.75

# Molecular target: CaHse1
# Assay: as above
# Method in brief: as §1
row,Binder,SPOT peptide array binding signal intensity
1,B1,100

# Molecular target: CaLsb1
# Assay: as above
# Method in brief: as §1
row,Binder,SPOT peptide array binding signal intensity
1,B1,5.5

# Molecular target: CaLsb4
# Assay: as above
# Method in brief: as §1
row,Binder,SPOT peptide array binding signal intensity
1,B1,5320

# Molecular target: CaMyo5
# Assay: as above
# Method in brief: as §1
row,Binder,SPOT peptide array binding signal intensity
1,B1,36.8

# Molecular target: CaNbp2
# Assay: as above
# Method in brief: as §1
row,Binder,SPOT peptide array binding signal intensity
1,B1,21

# Molecular target: CaRvs167
# Assay: as above
# Method in brief: as §1
row,Binder,SPOT peptide array binding signal intensity
1,B1,2460

# Molecular target: CaRvs167-3
# Assay: as above
# Method in brief: as §1
row,Binder,SPOT peptide array binding signal intensity
1,B1,≤ 0

# Molecular target: CaSho1
# Assay: as above
# Method in brief: as §1
row,Binder,SPOT peptide array binding signal intensity
1,B1,5.5

# Molecular target: CaSla1-D1-D2
# Assay: as above
# Method in brief: as §1
row,Binder,SPOT peptide array binding signal intensity
1,B1,185

# Molecular target: CaSla1-D3
# Assay: as above
# Method in brief: as §1
row,Binder,SPOT peptide array binding signal intensity
1,B1,23.8

# Molecular target: ScAbp1
# Assay: as above
# Method in brief: as §1
row,Binder,SPOT peptide array binding signal intensity
1,B1,≤ 0

# Molecular target: ScBbc1
# Assay: as above
# Method in brief: as §1
row,Binder,SPOT peptide array binding signal intensity
1,B1,1

# Molecular target: ScBem1-D1
# Assay: as above
# Method in brief: as §1
row,Binder,SPOT peptide array binding signal intensity
1,B1,≤ 0

# Molecular target: ScBzz1-D1
# Assay: as above
# Method in brief: as §1
row,Binder,SPOT peptide array binding signal intensity
1,B1,3

# Molecular target: ScBzz1-D2
# Assay: as above
# Method in brief: as §1
row,Binder,SPOT peptide array binding signal intensity
1,B1,≤ 0

# Molecular target: ScCyk3
# Assay: as above
# Method in brief: as §1
row,Binder,SPOT peptide array binding signal intensity
1,B1,2

# Molecular target: ScFus1
# Assay: as above
# Method in brief: as §1
row,Binder,SPOT peptide array binding signal intensity
1,B1,≤ 0

# Molecular target: ScHof1
# Assay: as above
# Method in brief: as §1
row,Binder,SPOT peptide array binding signal intensity
1,B1,8

# Molecular target: ScHse1
# Assay: as above
# Method in brief: as §1
row,Binder,SPOT peptide array binding signal intensity
1,B1,≤ 0

# Molecular target: ScLsb1
# Assay: as above
# Method in brief: as §1
row,Binder,SPOT peptide array binding signal intensity
1,B1,1070

# Molecular target: ScLsb2
# Assay: as above
# Method in brief: as §1
row,Binder,SPOT peptide array binding signal intensity
1,B1,65.5

# Molecular target: ScLsb3
# Assay: as above
# Method in brief: as §1
row,Binder,SPOT peptide array binding signal intensity
1,B1,6040

# Molecular target: ScLsb4
# Assay: as above
# Method in brief: as §1
row,Binder,SPOT peptide array binding signal intensity
1,B1,6540

# Molecular target: ScMyo3
# Assay: as above
# Method in brief: as §1
row,Binder,SPOT peptide array binding signal intensity
1,B1,538

# Molecular target: ScMyo5
# Assay: as above
# Method in brief: as §1
row,Binder,SPOT peptide array binding signal intensity
1,B1,80

# Molecular target: ScNbp2
# Assay: as above
# Method in brief: as §1
row,Binder,SPOT peptide array binding signal intensity
1,B1,≤ 0

# Molecular target: ScPex13
# Assay: as above
# Method in brief: as §1
row,Binder,SPOT peptide array binding signal intensity
1,B1,1680

# Molecular target: ScRvs167
# Assay: as above
# Method in brief: as §1
row,Binder,SPOT peptide array binding signal intensity
1,B1,2570

# Molecular target: ScSho1
# Assay: as above
# Method in brief: as §1
row,Binder,SPOT peptide array binding signal intensity
1,B1,1.5

# Molecular target: ScSla1-D1-D2
# Assay: as above
# Method in brief: as §1
row,Binder,SPOT peptide array binding signal intensity
1,B1,268

# Molecular target: ScSla1-D3
# Assay: as above
# Method in brief: as §1
row,Binder,SPOT peptide array binding signal intensity
1,B1,51.5

# Molecular target: SpAbp1-D1
# Assay: as above
# Method in brief: as §1
row,Binder,SPOT peptide array binding signal intensity
1,B1,3

# Molecular target: SpBbc1
# Assay: as above
# Method in brief: as §1
row,Binder,SPOT peptide array binding signal intensity
1,B1,≤ 0

# Molecular target: SpBzz1-D1
# Assay: as above
# Method in brief: as §1
row,Binder,SPOT peptide array binding signal intensity
1,B1,176
